The source of these data is PubChem BioAssay (NCATS).

Assay [1] concerns the target Lysosomal acid glucosylceramidase (Homo sapiens) (UniProt P04062). In words: Glucocerebrosidase-p2 (AID 348; in the data active = potency below about 10 µM; note: potency is the fitted concentration of half-maximal effect). As to conditions: purified GBA, blue fluorogenic substrate, 40 min. The method in brief:
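Compounds titrated from 0.6 nM upwards against 0.2 nM enzyme in pH 5.9 citric acid/KH2PO4, taurocholate, tween-20; blue fluorogenic substrate 80 uM, 40 min room temperature, stopped and read Ex 365/Em 440 for AC50.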

Assay [2] is described as follows: AP1 Signaling Pathway (AID 357).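 Note: ME-180 reporter cells stimulated with EGF at its EC50 level; % is set by controls: 0 for no effect and ±100 for the full control effect.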 As to conditions: ME-180 AP-1-bla reporter, EGF-induced, beta-lactamase ratio, 5 h; at 7.69 µM (top of the series) unless noted. In short, it runs like this:
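Beta-lactamase reporter under AP-1 response element, ME-180 background. Stimulus: EC50 EGF. Compound exposure 5 h, 37 °C. Detection: CCF4, 2.5 h RT, 460/530 nm. Values: AC50 from titration.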

The nature of assay [3]: NFAT Signaling Pathway (AID 444).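 Note: carbachol stimulus at about its EC50 of 1 µM final; % is set by controls: 0 for no effect and ±100 for the full control effect.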 As to conditions: Jurkat NFAT-bla M1, carbachol, beta-lactamase ratio, 5 h; at 7.69 µM (top of the series) unless noted. The method in brief:
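Jurkat cells carrying an NFAT-driven β-lactamase reporter and co-transfected muscarinic M1 receptor were treated with compound plus carbachol (1 uM final, an EC50 level) for 5 h at 37 °C. CCF4 loading followed for 1 h at RT; 460/530 nm ratio gave %activity.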

A short description of assay [4]: Stat Signaling Pathway (AID 446).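 Note: ME-180 cervical cancer cells given 40 pM IL-6 alongside compound; SIE-controlled beta-lactamase reporter measured as 460/530 nm FRET emission ratio; % is set by controls: 0 for no effect and ±100 for the full control effect.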 As to conditions: ME-180 SIE beta-lactamase reporter, IL-6 stimulated, 5 h; at 7.69 µM (top of the series) unless noted. In short, it runs like this: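 ME-180 cells carrying a SIE-driven beta-lactamase reporter are stimulated with 40 pM IL-6 for 5 h at 37C in the presence of compound. The 460/530 nm FRET substrate ratio is read after 2.5 h at RT. Data are normalised to 300 pM IL-6 and to 125 nM JAK inhibitor controls.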

Assay [5] concerns the target Glucocorticoid receptor (Homo sapiens) (UniProt P04150). The assay is described as follows: GR-GFP Redistribution (AID 450;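 active = compounds whose dose series gives a full or clear partial fitted curve of increased nuclear translocation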; note: potency is the fitted concentration of half-maximal effect). The settings on record: U2OS GR-GFP nuclear translocation, laser cytometry, 2 h.
Assay [6] has the same target. In words: GR-EFC Redistribution (AID 451; calls by dose curve; note: potency is the fitted concentration of half-maximal effect). The settings on record: CHO-K1 GR-EFC translocation, beta-gal luminescence, 2 h. The method in brief: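 CHO-K1 cells stably expressing nuclear-localized β-gal enzyme acceptor and GR fused C-terminally to the enzyme donor fragment; ligand-driven nuclear translocation restores β-gal by complementation. Compounds titrated up to 46 uM final, 2 h at 37 °C; luminescence read.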

The target in assay [7] is Mitogen-activated protein kinase 10 (Mus musculus) (UniProt Q61831). In words: JNK3 AlphaScreen Assay (AID 530).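 Note: kinase came from lysate of stimulated human HepG2 cells; signal reports phosphorylation of biotinylated GST-cJun 1-79 at Ser73 with 10 µM ATP; % is set by controls: 0 for no effect and ±100 for the full control effect.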 The settings on record: JNK3 lysate, c-Jun phosphorylation; series mostly up to 57.1 µM. In short, it runs like this:
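Inhibitors reduce antibody binding to phosphorylated biotin-cJun, lowering AlphaScreen luminescence. Lysates from HepG2 cells pre-activated by IL-1beta plus TNF-alpha supplied JNK3; compounds were titrated.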
For orientation: Bead proximity is the source of the signal in Alpha formats.

Assay [8] addresses 3',5'-cyclic-AMP phosphodiesterase 4B (Homo sapiens) (UniProt Q07343). In words: qHTS Assay for Inhibitors of PDE-IV (AID 607; active = well fitted activation curve with a large enough effect in the main read-out, with a control signal flat, not every such curve was filed as active; note: % of control where 0% means no effect). The settings on record: HEK293 ACTOne CNG channel cells, membrane potential fluorescence; series mostly up to 22.9 µM. The method in brief: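 HEK293 ACTOne cells with CNG channel (1000/well), endogenous PDE4; membrane potential dye, compounds up to 22.9 uM final. Fluorescence Ex 535/Em 590; RO 20-1724 (100 uM final) as reference.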

Assay [9] addresses Cytochrome P450 3A4 (Homo sapiens) (UniProt P08684). In words: qHTS Assay for Activators of Cytochrome P450 3A4 (AID 885; active = well fitted curve in the direction sought with a large enough effect; an effect the other way counts as inactive or inconclusive; note: nearly all actives have a fitted effect of over 65% in size; note: potency is the fitted concentration of half-maximal effect). The settings on record: recombinant CYP3A4, Luciferin-PPXE luminescence, 60 min; series mostly up to 57.1 µM. In short, it runs like this:
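Human CYP3A4 (20 nM) with Luciferin-PPXE at 25 uM (its KM) in 200 mM KPO4; 10 min compound preincubation, then NADPH regeneration and 60 min reaction at RT. Luciferin read by luminescence; normalized to 57 uM ketoconazole full inhibition.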

The nature of assay [10]: qHTS Assay for Identification of Small Molecule Agonists for Hypoxia Response Element Signaling Pathway (AID 914; active = well fitted activation curve with a large enough effect in the signal ratio, with a control signal flat, not every such curve was filed as active; the % refers to the signal ratio; note: % of control where 0% means no effect). The settings on record: ME-180 (cervical carcinoma) HRE-bla reporter, beta-lactamase ratio, CoCl2, 17 h; activation: hits give high values. In short, it runs like this:
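A beta-lactamase reporter under hypoxia response element control in ME-180 cells served as the system. Compound titrations plus EC50 CoCl2 ran 17 h at 37 degrees Celsius; AC50 values were fitted from %Activity.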
On the technique in general: qHTS replaces the single test concentration by a dilution series.

Assay [11] is described as follows: Primary qHTS for small molecule stabilizers of the endoplasmic reticulum resident proteome: Secreted ER Calcium Modulated Protein (SERCaMP) assay (AID 1508630; active = well fitted curve in the direction sought with a large enough effect; an effect the other way counts as inactive or inconclusive; note: % is set by controls: 0 for no effect and ±100 for the full control effect). The settings on record: SH-SY5Y GLuc-SERCaMP (Gaussia luciferase released on ER calcium loss) secretion, thapsigargin, luminescence; series mostly up to 38.4 µM. The method in brief: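 GLuc-SERCaMP-expressing SH-SY5Y cells, pretreated 16 h with compound, are challenged with thapsigargin to empty ER calcium stores; after 4 h, coelenterazine is added directly to the medium and luminescence is imaged.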

In assay [12] the target is Cytochrome P450 3A4 (Homo sapiens) (UniProt P08684). In words: qHTS Assay for Inhibitors and Substrates of Cytochrome P450 3A4 (AID 884; active = well fitted curve in the direction sought with a large enough effect; an effect the other way counts as inactive or inconclusive; note: nearly all actives have a fitted effect of over 50% in size; note: potency is the fitted concentration of half-maximal effect). As to conditions: recombinant CYP3A4, Luciferin-PPXE luminescence; series mostly up to 57.1 µM. The method in brief: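 20 nM human CYP3A4 with 25 uM Luciferin-PPXE (at KM) in 200 mM KPO4, preincubated 10 min with compound; NADPH regeneration started a 60 min RT reaction. Luciferin detected by luminescence, normalized to 57 uM ketoconazole as full inhibition.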

The target of assay [13] is Cytochrome P450 2D6 (Homo sapiens) (UniProt P10635). The assay is described as follows: qHTS Assay for Inhibitors and Substrates of Cytochrome P450 2D6 (AID 891; active = well fitted curve in the direction sought with a large enough effect; an effect the other way counts as inactive or inconclusive; note: potency is the fitted concentration of half-maximal effect; nearly all actives have a fitted effect of over 60% in size). As to conditions: recombinant CYP2D6, luciferin-ME EGE luminescence; series mostly up to 57.1 µM. In short, it runs like this:
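Human CYP2D6 (5 nM) with 30 uM Luciferin-ME EGE (at Km) in 100 mM KPO4, compound preincubated 10 min, then NADPH regeneration system for 60 min at room temperature. Luciferin read by luminescence; normalized to 1.43 uM quinidine.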

A number with no mark means an inactive call. Inconclusive results are not listed. The source made the active and inactive calls. Unless noted, calls come from the whole dose curve; as a rule, active = well fitted curve in either direction with a large enough effect (not every such curve was filed as active); inconclusive = small, poorly fitted or top-dose-only effect, or another doubt; inactive = flat fitted curve, though single readings scatter. Where only a bound is given, the exact number is not on record here.

Cytochrome P450 3A4 (Homo sapiens), sequence (P08684 whole entry, looked up): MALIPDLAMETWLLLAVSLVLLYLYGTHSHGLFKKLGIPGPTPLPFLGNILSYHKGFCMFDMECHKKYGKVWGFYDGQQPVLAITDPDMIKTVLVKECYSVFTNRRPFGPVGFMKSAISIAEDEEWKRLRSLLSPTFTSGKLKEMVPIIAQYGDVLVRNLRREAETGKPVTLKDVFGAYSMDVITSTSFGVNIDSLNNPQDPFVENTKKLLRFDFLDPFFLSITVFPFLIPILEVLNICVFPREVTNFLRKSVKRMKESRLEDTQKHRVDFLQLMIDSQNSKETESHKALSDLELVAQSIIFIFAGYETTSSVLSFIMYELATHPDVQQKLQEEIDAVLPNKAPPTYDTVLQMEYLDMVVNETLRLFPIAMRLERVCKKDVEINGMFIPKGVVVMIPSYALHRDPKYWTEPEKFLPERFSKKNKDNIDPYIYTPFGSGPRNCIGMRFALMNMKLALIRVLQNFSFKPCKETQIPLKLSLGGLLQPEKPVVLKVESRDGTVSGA
Lysosomal acid glucosylceramidase (Homo sapiens), sequence (P04062 whole entry, looked up): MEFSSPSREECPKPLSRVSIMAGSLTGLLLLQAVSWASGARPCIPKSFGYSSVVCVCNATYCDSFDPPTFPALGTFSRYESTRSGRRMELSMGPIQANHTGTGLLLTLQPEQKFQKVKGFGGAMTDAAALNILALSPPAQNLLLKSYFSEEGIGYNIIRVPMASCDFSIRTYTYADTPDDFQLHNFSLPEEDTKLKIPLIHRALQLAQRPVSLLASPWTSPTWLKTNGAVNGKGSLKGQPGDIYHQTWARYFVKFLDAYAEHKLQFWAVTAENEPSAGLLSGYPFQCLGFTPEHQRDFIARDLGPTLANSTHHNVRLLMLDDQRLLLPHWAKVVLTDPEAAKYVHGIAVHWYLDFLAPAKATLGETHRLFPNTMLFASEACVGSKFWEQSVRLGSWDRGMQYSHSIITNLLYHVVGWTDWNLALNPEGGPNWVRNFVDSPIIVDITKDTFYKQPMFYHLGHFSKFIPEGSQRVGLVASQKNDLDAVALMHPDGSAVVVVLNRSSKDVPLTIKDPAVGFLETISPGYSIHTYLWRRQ
Glucocorticoid receptor (Homo sapiens), sequence (P04150 whole entry, looked up, the tested form may be a part): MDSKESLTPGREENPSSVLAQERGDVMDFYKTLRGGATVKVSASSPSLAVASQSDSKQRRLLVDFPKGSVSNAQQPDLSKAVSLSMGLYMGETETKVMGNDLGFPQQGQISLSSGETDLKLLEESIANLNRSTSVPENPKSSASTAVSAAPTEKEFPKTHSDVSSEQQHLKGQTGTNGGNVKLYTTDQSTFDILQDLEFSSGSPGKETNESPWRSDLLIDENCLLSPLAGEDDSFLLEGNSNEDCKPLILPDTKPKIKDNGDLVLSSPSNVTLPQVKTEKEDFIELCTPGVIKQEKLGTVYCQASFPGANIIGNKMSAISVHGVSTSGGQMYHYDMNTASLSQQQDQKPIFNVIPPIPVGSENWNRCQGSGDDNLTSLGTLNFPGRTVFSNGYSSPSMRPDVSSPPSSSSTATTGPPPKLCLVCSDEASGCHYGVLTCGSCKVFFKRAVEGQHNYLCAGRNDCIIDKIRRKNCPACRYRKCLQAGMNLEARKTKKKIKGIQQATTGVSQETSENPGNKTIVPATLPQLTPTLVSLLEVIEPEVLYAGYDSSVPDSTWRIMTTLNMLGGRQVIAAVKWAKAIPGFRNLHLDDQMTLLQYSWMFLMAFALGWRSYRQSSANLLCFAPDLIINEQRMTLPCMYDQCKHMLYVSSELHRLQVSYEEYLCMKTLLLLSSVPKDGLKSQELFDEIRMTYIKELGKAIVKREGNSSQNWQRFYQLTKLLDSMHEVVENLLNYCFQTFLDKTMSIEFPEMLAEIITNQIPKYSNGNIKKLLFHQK
3',5'-cyclic-AMP phosphodiesterase 4B (Homo sapiens), sequence (Q07343 whole entry, looked up): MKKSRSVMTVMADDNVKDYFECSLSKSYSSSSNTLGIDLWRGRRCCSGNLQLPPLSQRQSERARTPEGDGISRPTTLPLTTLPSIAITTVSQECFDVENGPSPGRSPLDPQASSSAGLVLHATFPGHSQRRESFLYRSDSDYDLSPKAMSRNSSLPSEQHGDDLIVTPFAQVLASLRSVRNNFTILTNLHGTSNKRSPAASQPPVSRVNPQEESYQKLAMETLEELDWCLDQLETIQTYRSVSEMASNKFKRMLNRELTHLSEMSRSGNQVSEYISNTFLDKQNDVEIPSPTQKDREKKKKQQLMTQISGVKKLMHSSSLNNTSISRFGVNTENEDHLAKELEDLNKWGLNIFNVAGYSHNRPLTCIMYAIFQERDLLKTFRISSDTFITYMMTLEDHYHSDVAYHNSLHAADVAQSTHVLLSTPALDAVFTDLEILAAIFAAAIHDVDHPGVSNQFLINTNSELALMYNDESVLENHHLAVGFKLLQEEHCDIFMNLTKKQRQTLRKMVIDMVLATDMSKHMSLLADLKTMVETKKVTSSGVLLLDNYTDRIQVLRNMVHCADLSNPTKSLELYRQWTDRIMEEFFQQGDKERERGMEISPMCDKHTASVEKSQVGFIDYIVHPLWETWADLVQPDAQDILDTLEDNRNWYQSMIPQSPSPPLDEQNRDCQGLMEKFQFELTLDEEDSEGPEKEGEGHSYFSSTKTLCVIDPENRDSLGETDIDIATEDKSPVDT
Cytochrome P450 2D6 (Homo sapiens), sequence (P10635 whole entry, looked up): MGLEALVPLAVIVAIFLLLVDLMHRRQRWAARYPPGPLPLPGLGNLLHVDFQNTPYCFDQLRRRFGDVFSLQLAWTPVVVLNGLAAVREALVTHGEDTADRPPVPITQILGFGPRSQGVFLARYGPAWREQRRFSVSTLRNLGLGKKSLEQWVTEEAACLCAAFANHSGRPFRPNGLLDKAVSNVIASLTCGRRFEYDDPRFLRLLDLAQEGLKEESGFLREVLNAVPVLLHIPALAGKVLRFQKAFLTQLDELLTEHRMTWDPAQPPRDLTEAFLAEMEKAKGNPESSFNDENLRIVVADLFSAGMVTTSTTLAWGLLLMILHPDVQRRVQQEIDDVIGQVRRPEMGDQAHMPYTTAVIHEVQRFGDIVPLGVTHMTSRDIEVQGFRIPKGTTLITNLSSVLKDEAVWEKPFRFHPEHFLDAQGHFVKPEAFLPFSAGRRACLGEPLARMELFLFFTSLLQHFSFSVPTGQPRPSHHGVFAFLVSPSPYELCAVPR

As to `O=c1c(-c2ccc(Cl)cc2)nc2cncnc2n1Cc1ccccc1`, the Potency in [1] is above 11.4 µM; in assay [5] it was above 9.22 µM; in assay [6], above 46 µM. For the same compound, the figures for the activity change, negative = inhibition in assay [2] and in [3] were -10.4% and -17%, respectively. Also, in [4], the activity, negative = inhibition is -3.39%. For the same compound, the Potency result in [7], in [8] and in assay [9] was “inactive” in each case. Also, the activation in assay [10] was -4.75%. The result in [11] was inactive.

For `COc1ccc(-c2nc3cnc(OC)nc3n(C3CC3)c2=O)cc1`, the Potency is above 11.4 µM in [1], above 9.22 µM in [5] and above 46 µM in [6]. The activity change, negative = inhibition was -14.2% in assay [2] and -0.173% in assay [3]. For the same compound, in assay [4], the activity, negative = inhibition is 2.68%. Besides, the Potency result in [7], in assay [8] and in assay [9] was “inactive” throughout. Besides, the outcome in assay [11] was inactive.

As for `COc1ccc(Oc2ncc3nc(C)c(=O)n(CCc4ccccc4)c3n2)cc1`, the values for the Potency in assay [1], in [5] and in assay [6] were above 11.4 µM, above 9.22 µM and above 46 µM, respectively. The activity change, negative = inhibition in [2] is 18.2%; in assay [3], 0.509%. Besides, the activity, negative = inhibition in [4] was 2.93%. In assay [7], the Potency result is “inactive”. The result in [11] was inactive.

In the case of `O=c1cnc2cnc(Oc3ccccc3)nc2n1C[C@H]1CCCO1`, the Potency is above 11.4 µM in [1], above 9.22 µM in [5] and above 46 µM in assay [6]. Also, the activity change, negative = inhibition in assay [2] is -19.1%; in [3] it was -3.47%. The activity, negative = inhibition in [4] is -8.07%. Moreover, the Potency entry in [7] and in [8] was “inactive” each time. Besides, the outcome in [11] was inactive.

As for `COc1ccc(C(=O)N2CCC[C@@]3(CCN(C)C3)C2)cc1`, the Potency in assay [1] was above 11.4 µM; in assay [6] it was above 46 µM. The activity change, negative = inhibition in assay [2] was 10.5%; in assay [3] it was -2.06%. The activity, negative = inhibition in [4] is 1.69%. In addition, the Potency entry in assay [7] and in assay [8] was “inactive” throughout. The outcome in assay [11] was inactive.

In the case of `O=C(c1cccc(F)c1)N1CCC2(CC1)CN(c1ccccc1)C2`, the Potency in assay [1] is above 11.4 µM; in [6], above 46 µM; in [9], 7.94 µM (active). Also, the activity change, negative = inhibition is -0.575% in assay [2] and 6.14% in assay [3]. The activity, negative = inhibition in assay [4] is -1.57%. Further, the Potency result in assay [7], in [8] and in assay [12] was “inactive” each time. Further, the result in [11] was inactive.

For the compound `CS(=O)(=O)N1CCC2(CCCN(Cc3cc(C(F)(F)F)cc(C(F)(F)F)c3)C2)CC1`, the results for the Potency in assay [1] and in assay [6] were above 11.4 µM and above 46 µM, respectively. Further, the activity change, negative = inhibition in assay [2] was 20%; in assay [3], -14.4%. For the same compound, in assay [4], the activity, negative = inhibition was 5.1%. The Potency result in assay [7] and in [8] was “inactive” throughout. In addition, in assay [11], the result was inactive.

Take `O=S(=O)(c1ccccc1)N1CCC2(CCCN(C(c3ccccc3)c3ccccc3)C2)CC1`: the Potency in assay [1] was above 11.4 µM; in [6], above 46 µM; in [12], 2 µM (active); in [13], 0.501 µM (active). In addition, the activity change, negative = inhibition in assay [2] was -2.18%; in assay [3], -9.54%. In addition, the activity, negative = inhibition in assay [4] is -3.12%. For the same compound, the Potency entry in [7], in assay [8] and in [9] was “inactive” throughout. In addition, in assay [11], the outcome was inactive.
